HT1080 IDH1KD tx: toxicity to HT-1080 IDH1 knockdown cells (counter line); HT-1080 IDH1 knockdown viability, ATP luminescence, 48 h; Potency, µM (top dose mostly 46.1 µM), actives largely listed as cytotoxic; hit rate 2% among 360,000
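Knockdown cells (IDH1KD HT-1080) received compounds 2 h after plating at 750 cells/well and were kept 48 h at 37 °C in 5% FBS RPMI. A CellTiter-Glo luminescence read gave % activity for curve fitting.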
ELG1 DNA repair: ELG1-dependent DNA repair inhibition; HEK293T ELG1-luciferase reporter, luminescence, 16 h; DNA damage induced by 5-fluorouridine; Potency, µM (series often up to 46.1 µM), actives largely listed as inhibitors; hit rate 2.3% among 330,000; AID 504467; also: nearly all actives have a fitted effect of over 55% in size
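Reporter activity after DNA damage by 5-fluorouridine is monitored. Compound-treated cells incubate 16 hr at 37 °C, then ONE-Glo is added for 30 min before luminescence reading.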
TDP1 cell noCPT: qHTS for Inhibitors of human tyrosyl-DNA phosphodiesterase 1 (TDP1): qHTS in cells in absence of CPT. DT40 Tdp1-/- hTDP1 cells, no CPT, ATP luminescence, 48 h. Potency, µM (series often up to 46.2 µM), actives largely listed as inhibitors. hit rate 15% among 420,000; also: nearly all actives have a fitted effect of over 55% in size
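A cellular qHTS used chicken DT40 cells lacking endogenous Tdp1 but carrying stably transfected human TDP1. Compounds were applied without camptothecin, and cell growth kinetics were judged by ATP-dependent luminescence after ≥48 hr.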
IL1B secr inh: inhibitors of inflammasome signaling (IL-1 beta secretion); THP-1 LPS/ATP IL-1B secretion, AlphaLISA, 16 h; hits give low values; activity change, % at 57.5 µM; hit rate 4.7% among 360,000; AID 743279; in the data active = activity change below about -50%; inconclusive = mostly about -30% to -49%
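THP-1 cells pretreated 1 hr with compounds (up to 57.5 uM final), then stimulated with LPS (250 ng/mL final) plus ATP (1.25 mM final); secreted IL-1B measured by AlphaLISA after 16 hr, decreased signal indicating inhibition.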
HT1080NT lethal: kills 2HG-producing HT-1080-NT fibrosarcoma cells; Potency, µM (top dose mostly 46.1 µM), most hits filed as cytotoxic; hit rate 1.6% among 360,000; AID 686970; HT-1080-NT fibrosarcoma viability, CellTiter-Glo ATP luminescence, 48 h;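 also: NT is the 2HG producing partner of a matched IDH1 knockdown line; nearly all actives have a fitted effect of over 55% in size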
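Luminescent CellTiter-Glo readout after 48 hours of compound exposure at 37 degrees C defined viability of HT-1080-NT cells. Activity was normalized to DMSO wells and cell-free media wells; concentration-response curves were fitted and assigned curve classes.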
DT40 TDP1 CPT: growth inhibition of DT40 Tdp1-/-;hTDP1 cells with camptothecin (screen for TDP1 inhibitors); hit rate 12% among 420,000; chicken DT40 Tdp1-/-;hTDP1 cells + 20 nM CPT, ATP luminescence, 48 h; Potency, µM (top dose mostly 46.2 µM), usual class: inhibitors; AID 686979; also: nearly all actives have a fitted effect of over 55% in size
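Chicken DT40 Tdp1-/- cells complemented with human TDP1, 400 cells/well, exposed to compounds plus 20 nM camptothecin for at least 48 h at 37 C; viability read as ATP content by CellTiter-Glo luminescence.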
Each line names hits and unclear results; the compound was inactive in the other large screens. In the library only some 19% were active in any assay of this set; here they are far more common. Unless noted, calls follow the shape of the dose curve; as a rule, active = well fitted curve in the direction sought with a large enough effect; inconclusive = small, poorly fitted or top-dose-only effect, or another doubt; inactive = no such curve, though single readings can be large; an effect the other way counts as inactive or inconclusive.

CCC1CN(Cc2ccc(COC)o2)Cc2cc(OC)ccc2O1 (stereo not drawn)	none (no result: HT1080 IDH1KD tx, ELG1 DNA repair, IL1B secr inh, HT1080NT lethal)
CC1(C(=O)NS(=O)(=O)c2ccc(Cl)s2)CCN1C(=O)c1ccc(C2CCCCC2)cc1 (stereo not drawn)	none (no result: ELG1 DNA repair)
Cc1ncc(CO)c2c1Oc1nc(-c3ccccc3)nc(SCC(=O)Nc3cccc(O)c3)c1C2	ELG1 DNA repair inconclusive, TDP1 cell noCPT 25.9µM, DT40 TDP1 CPT inconclusive
CCOC(=O)[C@]12CCCC=C1N(Cc1ccccc1)C(=O)[C@H](CC(=O)N1CCCCCC1)C2	TDP1 cell noCPT inconclusive, DT40 TDP1 CPT inconclusive (no result: ELG1 DNA repair)
CC[n+]1c(/C=C(\C)Nc2ccccc2)sc2ccccc21	TDP1 cell noCPT 18.4µM, IL1B secr inh -80.2, DT40 TDP1 CPT 10.3µM
CCOc1ccc(CCNC(=O)COC(=O)c2nc(Cl)ccc2Cl)cc1OCC	none
Cc1cc2cc(CN(Cc3cccs3)C(c3nnnn3C(C)(C)C)C(C)C)c3nnnn3c2cc1C (stereo not drawn)	TDP1 cell noCPT 9.2µM, DT40 TDP1 CPT 14.6µM
C/C(=N/Nc1ccnc2cc(Cl)ccc12)c1ccc(O)cc1	TDP1 cell noCPT inconclusive, IL1B secr inh -54.2, DT40 TDP1 CPT inconclusive
O=C(NCc1ccc(F)cc1)c1cnc(Cl)c(Cl)c1	TDP1 cell noCPT inconclusive, IL1B secr inh -79, DT40 TDP1 CPT inconclusive
Cc1cccc(Nc2sc(C(=O)c3ccc(Cl)cc3)c(N)c2C(N)=O)c1	none (no result: HT1080 IDH1KD tx, ELG1 DNA repair, IL1B secr inh, HT1080NT lethal)
CC(OC(=O)c1cc2sccc2n1C)C(=O)NCc1ccc(F)cc1 (stereo not drawn)	HT1080 IDH1KD tx inconclusive
NC(=O)c1ccc(NC(=O)CCc2nc3ccccc3s2)cc1	none
Cc1cc(O)ccc1Nc1nc(-c2sc(N)nc2C)cs1	HT1080 IDH1KD tx inconclusive
COc1cccc(Nc2nc(-c3sc(NC(=O)CC(C)C)nc3C)cs2)c1	ELG1 DNA repair inconclusive, TDP1 cell noCPT 23µM, DT40 TDP1 CPT 13µM
CCCC(=O)Oc1c(S(=O)(=O)c2ccc(C)cc2)c(C)nn1C(C)(C)C	ELG1 DNA repair inconclusive, HT1080NT lethal inconclusive
Cc1ccc(-c2nn(-c3cccc([N+](=O)[O-])c3)c3c2cnc2ccc(F)cc23)cc1	none (no result: HT1080 IDH1KD tx, ELG1 DNA repair, IL1B secr inh, HT1080NT lethal)
COc1ccc(S(=O)(=O)Nc2cccc(C(C)=O)c2)cc1Br	ELG1 DNA repair inconclusive, TDP1 cell noCPT inconclusive, IL1B secr inh -70.8
CCc1ccc(S(=O)(=O)NCCc2csc3nc(-c4ccccc4)nn23)s1	TDP1 cell noCPT 23.1µM, DT40 TDP1 CPT 20.6µM (no result: HT1080 IDH1KD tx, ELG1 DNA repair, IL1B secr inh, HT1080NT lethal)
Cc1nn(C2CCS(=O)(=O)C2)c(C)c1C=O (stereo not drawn)	TDP1 cell noCPT 20.6µM, DT40 TDP1 CPT inconclusive
CS(=O)(=O)N1CCN(Cc2ccc(C(F)(F)F)cc2)CC1	TDP1 cell noCPT inconclusive
COc1ccccc1CC(=O)Nc1ccc([N+](=O)[O-])cc1O	HT1080 IDH1KD tx inconclusive, ELG1 DNA repair inconclusive, IL1B secr inh -63.3, HT1080NT lethal inconclusive
N#CC(CC(=O)c1ccc(F)cc1)c1ccc2c(c1)OCO2 (stereo not drawn)	TDP1 cell noCPT inconclusive, IL1B secr inh inconclusive
Cc1ccc2sc(N(CCN(C)C)C(=O)c3ccc(S(=O)(=O)N4CC(C)OC(C)C4)cc3)nc2c1C (stereo not drawn)	IL1B secr inh -65, DT40 TDP1 CPT inconclusive
COc1cc2c3c(c1OC)C(=O)CC3CCCC2 (stereo not drawn)	IL1B secr inh inconclusive (no result: ELG1 DNA repair)
CCOC(=O)c1sc2nc3c(SCCC#N)cc(C(=O)c4cc(F)ccc4O)cn3c(=O)c2c1C	TDP1 cell noCPT inconclusive, DT40 TDP1 CPT inconclusive
CCc1ccc(N2CC(C(=O)Nc3ccccc3N3CCCC3)CC2=O)cc1 (stereo not drawn)	HT1080 IDH1KD tx inconclusive, TDP1 cell noCPT 12µM, HT1080NT lethal inconclusive, DT40 TDP1 CPT 12µM (no result: ELG1 DNA repair)
COCCNc1nc(Oc2ccc(Cl)c(Cl)c2)c2sccc2n1	DT40 TDP1 CPT inconclusive (no result: ELG1 DNA repair)
